These results are taken from PubChem BioAssay.

SMILES strings stand for the structures. The source made the active and inactive calls.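 The calls were made as follows, unless noted: active = compounds that lower viability of the colon cancer cells in the luminescence readout, with no numeric limit stated; inactive = the rest.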

Experiment [1] is described as follows: Wnt pathway potentiators raising nuclear beta-catenin – imaging, WNT3A-conditioned medium, mouse C2C12, NPC library, primary screen (AID 1117326; in the data active = nuclear beta-catenin stimulation mostly above about 4.2%, no sharp cut-off; inactive = mostly below about 10%; also: reference of the scale not given here). As to conditions: stronger effect = higher value.
Experiment [2] can be described thus: stimulators of insulin release from INS-1E, primary screen, cell-based, 5 mM glucose, NPC library (AID 1117329;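 active = compound raises insulin release from rat beta cells at 5 mM glucose, no numeric limit stated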; also: reference of the scale not given here). As to conditions: rat INS-1E insulin secretion, at 10 µM, stronger effect = higher value.
The nature of experiment [3]: growth inhibition of GSK3B-pretreated HCT116 cells – cell-based, CellTiter-Glo, 0.2 to 20 µM (AID 1117336;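 active = compounds lowering colon cancer cell viability after pretreatment blocking the GSK3B kinase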). As to conditions: HCT116 viability after GSK3B inhibitor, at 20 µM, stronger effect = higher value. (In general: In ATP-based viability assays light output follows the ATP content of the culture.)
The nature of experiment [4]: inhibition of endothelial tube formation, primary screen, imaging, VEGF stimulated, CD31 staining, tube area, NPC library (AID 1117340;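 active = compound that reduces growth-factor-driven endothelial tube area in a mixed cell culture, no cutoff stated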). As to conditions: VEGF-stimulated ADSC/ECFC co-culture, at 10 µM, stronger effect = higher value.
A short description of experiment [5]: GLP1 release stimulators, primary, NCI-H716, NPC library (AID 1117341;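 active = compound raises GLP1 secretion from the human gut endocrine cells, with no numeric limit stated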; also: reference of the scale not given here). As to conditions: NCI-H716 cells, at 10 µM, stronger effect = higher value.
Experiment [6] is described as follows: HCT116 colon cancer cell growth inhibition, primary screen, CellTiter-Glo luminescence, NPC library (AID 1117342;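 active = compounds that lower survival of HCT116 colon cancer cells in the luminescence readout, no numeric limit stated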). The following applies: at 20 µM (top of the series).
Experiment [7] can be described thus: reduced SW480 viability measured with CellTiter-Glo, NPC library, primary (AID 1117343). As to conditions: CellTiter-Glo luminescence; at 20 µM (top of the series).
Experiment [8] is described as follows: NPC library primary testing for decreased DLD-1 cell viability via CellTiter-Glo (AID 1117346;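 active = compounds that lower survival of DLD-1 colon cancer cells in the luminescence readout, no cutoff given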). The following applies: DLD-1 viability, CellTiter-Glo luminescence; at 20 µM (top of the series).

On to `CC1(S(=O)(=O)O)CC(=O)c2ccccc2C1=O` (configuration not stated), for which the nuclear beta-catenin stimulation in experiment [1] (at 10 µM) was 30.3% (inactive); in experiment [1] (stimulation, at 2 µM), -0.2%. Moreover, the insulin secretion stimulation in experiment [2] was -0.7% (inactive). In addition, the viability decrease in experiment [3] was 98.8% (active). In experiment [4], the tube area decrease was 54.7% (active). Further, in experiment [5], the GLP1 secretion stimulation was 1.2% (inactive). For the same molecule, in experiment [6], the inhibition of viability was 99.2% (active). For the same molecule, the viability decrease (inhibition) in experiment [7] and in experiment [8] was 102% (active) each time.

`NCC[C@H](O)C(=O)N[C@@H]1C[C@H](N)[C@@H](O[C@H]2O[C@H](CN)[C@@H](O)[C@H](O)[C@@H]2O)[C@H](O)[C@@H]1O[C@H]1O[C@H](CO)[C@@H](O)[C@H](N)[C@@H]1O`: the nuclear beta-catenin stimulation in experiment [1] (at 10 µM) was 0.4% (inactive); in experiment [1] (stimulation, at 2 µM) it was -1.1%. In experiment [2], the insulin secretion stimulation is 1.1% (inactive). For the same molecule, the viability decrease in experiment [3] is -9.3% (inactive). The tube area decrease in experiment [4] is -7.9% (inactive). In experiment [5], the GLP1 secretion stimulation was 0.5% (inactive). In experiment [6], the inhibition of viability was -2.7% (inactive). The viability decrease (inhibition) is -3.7% (inactive) in experiment [7] and 0.5% (inactive) in experiment [8].

In the case of `CCCN(CCC)C(=O)C(CCC(=O)OCCCN1CCN(CCOC(=O)Cc2c(C)n(C(=O)c3ccc(Cl)cc3)c3ccc(OC)cc23)CC1)NC(=O)c1ccccc1` (configuration not stated), the nuclear beta-catenin stimulation in experiment [1] (at 10 µM) was 51% (active); in experiment [1] (stimulation, at 2 µM), -0.4%. Also, in experiment [2], the insulin secretion stimulation is 0.4% (inactive). In experiment [3], the viability decrease is 113% (active). For the same molecule, the tube area decrease in experiment [4] was 25.9% (inactive). In experiment [5], the GLP1 secretion stimulation is 3.5% (inactive). Moreover, the inhibition of viability in experiment [6] was 113% (active). Further, the viability decrease (inhibition) in experiment [7] was 120% (active); in experiment [8], 93.3% (active).

For the molecule `NCCC(=O)[N-][C@@H](Cc1cnc[nH]1)C(=O)O.[Zn]`, the nuclear beta-catenin stimulation is -0.4% (inactive) in experiment [1] (at 10 µM) and -0.2% in experiment [1] (stimulation, at 2 µM). In addition, the insulin secretion stimulation in experiment [2] was -0.8% (inactive). Further, the viability decrease in experiment [3] was -1.2% (inactive). For the same molecule, in experiment [4], the tube area decrease is 9.1% (inactive). The GLP1 secretion stimulation in experiment [5] was 1.7% (inactive). Also, the inhibition of viability in experiment [6] was -12.4% (inactive). The viability decrease (inhibition) in experiment [7] is -14.8% (inactive); in experiment [8], 5.9% (inactive).

For the molecule `C[C@]12C=CC(=O)C=C1[C@@H](F)C[C@@H]1[C@@H]2[C@@H](O)C[C@@]2(C)[C@H]1CC[C@]2(O)C(=O)CO`, the nuclear beta-catenin stimulation is -1.5% (inactive) in experiment [1] (at 10 µM) and -0.6% in experiment [1] (stimulation, at 2 µM). The insulin secretion stimulation in experiment [2] is 0.8% (inactive). Moreover, the viability decrease in experiment [3] is -14.4% (inactive). In addition, the tube area decrease in experiment [4] was 11.3% (inactive). Moreover, the GLP1 secretion stimulation in experiment [5] is -2.3% (inactive). For the same molecule, the inhibition of viability in experiment [6] was 5% (inactive). The viability decrease (inhibition) in experiment [7] is 19.5% (inactive); in experiment [8], -6.1% (inactive).

In the case of `CC(C)Cc1ccc(CC(=O)O)cc1`, the nuclear beta-catenin stimulation in experiment [1] (at 10 µM) is -0.7% (inactive); in experiment [1] (stimulation, at 2 µM), -0.2%. Moreover, the insulin secretion stimulation in experiment [2] is 0.2% (inactive). Further, the viability decrease in experiment [3] is -11.5% (inactive). Moreover, the tube area decrease in experiment [4] is -13.7% (inactive). Also, in experiment [5], the GLP1 secretion stimulation was -1.8% (inactive). In experiment [6], the inhibition of viability is -3.5% (inactive). Also, the viability decrease (inhibition) is 4.2% (inactive) in experiment [7] and -8% (inactive) in experiment [8].

Take `CCCCCCCCCCCCCCCCCCN(C)C`: the nuclear beta-catenin stimulation was -0.6% (inactive) in experiment [1] (at 10 µM) and -1.1% in experiment [1] (stimulation, at 2 µM). Moreover, in experiment [2], the insulin secretion stimulation is 0.9% (inactive). The viability decrease in experiment [3] was 1.2% (inactive). Besides, the tube area decrease in experiment [4] is -8% (inactive). Besides, in experiment [5], the GLP1 secretion stimulation is -0.1% (inactive). Also, the inhibition of viability in experiment [6] was 43.3% (inactive). For the same molecule, the values for the viability decrease (inhibition) in experiment [7] and in experiment [8] were -27.7% (inactive) and -0.1% (inactive), respectively.

Take `CC1(C)S[C@@H]2[C@H](NC(=O)Cc3ccccc3)C(=O)N2[C@H]1C(=O)O` (tested in a mixture with another compound): the nuclear beta-catenin stimulation is 0.8% (inactive) in experiment [1] (at 10 µM) and -0.3% in experiment [1] (stimulation, at 2 µM). Besides, in experiment [2], the insulin secretion stimulation is -0.8% (inactive). For the same molecule, in experiment [3], the viability decrease was -4.9% (inactive). Further, in experiment [4], the tube area decrease was -6.3% (inactive). In addition, in experiment [5], the GLP1 secretion stimulation was -3.4% (inactive). For the same molecule, the inhibition of viability in experiment [6] was -7.93% (inactive). The figures for the viability decrease (inhibition) in experiment [7] and in experiment [8] were -25.3% (inactive) and -12.1% (inactive), respectively.
